# IL1B secr inh: qHTS for Inhibitors of Inflammasome Signaling: IL-1-beta AlphaLISA Primary Screen. activity change, % at 57.5 µM. THP-1 LPS/ATP IL-1B secretion, AlphaLISA, 16 h; stronger effect = lower value. 4.7% of 360,000 active; in the data active means activity change below about -50%; inconclusive means mostly about -30% to -49%
#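 THP-1 cells pretreated 1 hr with compounds (up to 57.5 uM final), then stimulated with LPS (250 ng/mL final) plus ATP (1.25 mM final); secreted IL-1B measured by AlphaLISA after 16 hr, decreased signal indicating inhibition.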
# DT40 TDP1 CPT: qHTS for Inhibitors of human tyrosyl-DNA phosphodiesterase 1 (TDP1): qHTS in cells in presence of CPT; chicken DT40 Tdp1-/-;hTDP1 cells + 20 nM CPT, ATP luminescence, 48 h; Potency, µM (doses to about 46.2 µM), for the others: at the highest dose activity change, negative = growth inhibition, actives largely listed as inhibitors; 12% of 420,000 active; further: potency means the concentration at half of the fitted maximal effect; nearly all actives have a fitted effect of over 55% in size
#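 Cell growth measured by CellTiter-Glo luminescence after a minimum 48 h, 37 C compound exposure with 20 nM CPT in Tdp1-knockout DT40 cells stably expressing hTDP1, seeded 400/well; qHTS titration format.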
# ELG1 repair inh: qHTS screen for small molecules that inhibit ELG1-dependent DNA repair in human embryonic kidney (HEK293T) cells expressing luciferase-tagged ELG1; HEK293T ELG1-luciferase reporter, luminescence, 16 h; DNA damage induced by 5-fluorouridine; Potency, µM (highest dose often 46.1 µM), for the others: top-dose activity change, negative = inhibition, actives largely listed as inhibitors; 2.3% of 330,000 active; AID 504467, 2011; further: potency means the concentration at half of the fitted maximal effect; nearly all actives have a fitted effect of over 55% in size
#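 Luminescence from the luciferase reporter, measured 30 min after ONE-Glo reagent at room temperature, was the read-out. Beforehand, 2,000 cells per well were exposed for 16 hr at 37 °C to 5-fluorouridine together with compound or vehicle.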
# HT1080-NT tox: qHTS for induction of synthetic lethality in tumor cells producing 2HG: qHTS for the HT-1080-NT fibrosarcoma cell line; HT-1080-NT fibrosarcoma viability, CellTiter-Glo ATP luminescence, 48 h; Potency, µM (titrated, usually from 46.1 µM), for the others: at the top dose activity, negative = less viability, hits mostly cytotoxic; 1.6% of 360,000 active; AID 686970, 2013;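 further: NT is the 2HG producing partner of a matched IDH1 knockdown line; potency means the concentration at half of the fitted maximal effect; 0% = DMSO-treated cells and -100% = media-only wells without cells; nearly all actives have a fitted effect of over 55% in size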
#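 Read-out is CellTiter-Glo luminescence after 10 minutes at room temperature, following 48 hours' compound treatment of HT-1080-NT cells (750 cells/well, RPMI, 5% FBS, 37 degrees C).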
# HT1080 IDH1KD tx: qHTS for induction of synthetic lethality in tumor cells producing 2HG: qHTS for the HT-1080-IDH1KD cell line; HT-1080 IDH1 knockdown viability, ATP luminescence, 48 h; Potency, µM (series often up to 46.1 µM), for the others: at the top dose activity, negative = toxicity, most hits filed as cytotoxic; 2% of 360,000 active;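 further: potency means the concentration at half of the fitted maximal effect; 0% = DMSO wells and -100% = cell-free medium wells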
#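 Cytotoxicity counter-line: IDH1KD HT-1080, 48 h, CellTiter-Glo. Curves classed by r2, magnitude and activity.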
# TDP1 cell noCPT: qHTS for Inhibitors of human tyrosyl-DNA phosphodiesterase 1 (TDP1): qHTS in cells in absence of CPT; DT40 Tdp1-/- hTDP1 cells, no CPT, ATP luminescence, 48 h; Potency, µM (titrated, usually from 46.2 µM), without a hit: at the highest dose activity change, negative = growth inhibition, most hits filed as inhibitors; 15% of 420,000 active; further: potency means the concentration at half of the fitted maximal effect; nearly all actives have a fitted effect of over 55% in size
#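 Camptothecin absent (DMSO only). Human TDP1-complemented DT40 knockout cells, 400 cells/well, 37 °C for minimum 48 hr; ATP measured via CellTiter-Glo, 30 min dark incubation, luminescence.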
# The depositor's hits bear a star; ? = inconclusive; / = no result shown; [ ] = dose if it differs, or a comment. In the library only some 19% were active in any assay of this set; here they are far more common. Unless noted, the call rests on the fitted dose curve; in most records, active means well fitted curve in the direction sought with a large enough effect; inconclusive means small, poorly fitted or top-dose-only effect, or another doubt; inactive means no such curve, though single readings can be large; an effect the other way counts as inactive or inconclusive. Unless noted, on the % scale 0 is the no-effect control and ±100 the full control effect.
SMILES,IL1B secr inh,DT40 TDP1 CPT,ELG1 repair inh,HT1080-NT tox,HT1080 IDH1KD tx,TDP1 cell noCPT
CC(=O)c1cc(C#N)c(N2CCCC2)nc1C,36.4,-10.3%,5.3%,-0.2%,-13.7%,-7.3%
COc1ccc(CC(=O)NCc2cccc(CNC(=O)Cc3ccc(OC)c(OC)c3)c2)cc1OC,6.6,-7.3%,-24.4%,-2.0%,3.6%,-1.7%
O=C(NNc1ncc(C(F)(F)F)cc1Cl)c1c(Cl)cccc1Cl,19.4,4.11µM*,15.5%,?,7.31µM*,4.11µM*
O=C(c1cc(-c2ccccc2Cl)nc2ccc(Br)cc12)N1CCN(c2ccccn2)CC1,-29.1,?,/,-9.8%,-27.2%,?
Cc1ccc(S(=O)(=O)NC[C@H]2O[C@@H](n3ccc(N)nc3=O)[C@H](O)[C@@H]2O)s1,3.3,-5.8%,/,0.2%,0.8%,-3.7%
CN(C)/C=N/C1=C(C#N)C(c2cccs2)c2ccc3ccccc3c2O1 (stereo not given),85.5,4.11µM*,?,7.31µM*,7.31µM*,4.11µM*
COCCn1nnnc1C(c1cccs1)N1CCN(c2nc3ccccc3s2)CC1 (stereo not given),-17.3,?,?,-0.9%,-18.5%,23.1µM*
CCOc1ccccc1NC(=O)c1cc2c(=O)oc3ccccc3c2s1,/,-7.9%,/,/,/,-19.0%
O=C(COC(=O)/C(=C/c1cccs1)c1cccs1)NC(c1ccccc1)c1ccccc1,-14.9,16.4µM*,-3.9%,-5.7%,-11.7%,16.4µM*
CC(=O)Nc1ccc(C(=O)N2CCc3cc4c(cc3C2C)OCCCO4)cc1 (stereo not given),10.6,?,-5.0%,-4.6%,-11.8%,18.4µM*
COCCNC(=O)C1(C)CCCN(Cc2ccc(-c3ccccc3)o2)C1 (stereo not given),-5.9,?,/,-15.7%,0.6%,?
COc1cccc(N2CCN(S(=O)(=O)c3cc(-c4cc(C)no4)ccc3C)CC2)c1,/,?,/,/,/,18.4µM*
C=CCn1c(C)cc(C(=O)CSc2ccc(NC(C)=O)cc2)c1C,-12.6,-14.2%,?,2.5%,1.4%,?
Cc1ccccc1-c1nc(SCC(=O)NCc2ccc(F)cc2)c2c(=O)n(C)c(=O)n(C)c2n1,/,4.7%,/,/,/,5.7%
COC/C=C/C1=CC2=CC(=O)C(C)(OC(=O)c3cnc4ccccc4n3)C(=O)C2=CN1C1CC1 (stereo not given),-13.1,?,/,0.1%,3.8%,20.6µM*
CCC(=O)NC(c1ccccc1Cl)c1c(O)ccc2ccccc12 (stereo not given),17.5,16.4µM*,-4.9%,-21.7%,-27.5%,?
Cc1ncc2c(c1CNC(=O)c1ccccc1F)CCN(C(=O)c1csc(-c3cccs3)n1)C2,/,4.5%[9.04 µM],/,/,/,?
Cc1ccc(C)c(Nc2ncnc3nc[nH]c23)c1,49.9,?,10.8%,-2.3%,-2.4%,-5.7%
Cn1ncc2c(Nc3cccc(F)c3)ncnc21,/,-29.6%,/,/,/,-22.5%
COc1ccc(C(CC(=O)Nc2ncccc2C)N2Cc3ccccc3C2=O)cc1 (stereo not given),-8.3,-18.6%,1.8%,8.0%,-0.2%,-18.8%
CN(C)C(=O)/C(C#N)=C\c1cc(Br)c(Sc2ccc(Cl)cc2)o1,-94.4*,?,?,-17.6%,5.4%,14.6µM*
COc1ccccc1NC(=O)N(CCN(C)C)Cc1cc2cc(C)ccc2[nH]c1=O,?,?,9.9%,-2.5%,-3.4%,?
CCOc1ncccc1C(=O)N1CCN(c2cccc(C)c2C)CC1,9.2,0.517µM*,-17.6%,0.184µM*,0.184µM*,0.581µM*
Cn1nc(C(=O)Nc2c(-c3ccccc3)nc3sccn23)c2ccccc2c1=O,32.5,20.6µM*,5.9%,7.7%,10.1%,13µM*
CN(C)c1ccc(C#Cc2ccc3cc(CCCO)oc(=O)c3c2)cc1,41.8,?,?,1.0%,-0.8%,-26.9%
SMILES,IL1B secr inh,DT40 TDP1 CPT,ELG1 repair inh,HT1080-NT tox,HT1080 IDH1KD tx,TDP1 cell noCPT
Cc1nn(-c2ccccc2)c(OC(=O)c2ccccc2)c1S(=O)(=O)c1ccccc1,/,-2.4%,/,/,/,0.7%
CCc1ccc(-n2nc3ccc(NC(=O)c4cc5ccccc5o4)cc3n2)cc1,/,?,/,/,/,4.61µM*
CC(=O)OC[C@@H]1CN(Cc2ccccc2)C[C@H](n2cnc3c(N(C)C(C)C)ncnc32)O1,?,?,/,-1.4%,-0.2%,?
Cc1ccc(C(C)C)c(OCC(=O)Nc2sc3c(c2C#N)CC(C)(C)NC3(C)C)c1,-12.4,?,-21.7%,-15.2%,-16.3%,20.6µM*
COc1cc(/C=C/C(=O)Nc2nc3ccc(S(=O)(=O)N(C)C)cc3s2)cc(OC)c1OC,28.4,?,?,?,6.51µM*,?
Clc1ccc(C(c2nnnn2CCc2ccccc2)N2CCSCC2)cc1 (stereo not given),?,?,0.6%,-1.1%,-11.0%,?
CCC1Oc2ccccc2N(CC(=O)N2CC(C)CC(C)C2)C1=O (stereo not given),-21.4,-21.3%,/,0.6%,-1.0%,?
COCCn1c(SCc2ccc(F)cc2)nc2c1c(=O)[nH]c(=O)n2C,-8.2,-25.6%,-1.7%,-14.8%,0.8%,-3.0%
CN(C)Cc1nc2c(c(=O)[nH]1)C1(CCCCC1)Cc1ccccc1-2,-8.1,18.4µM*,-21.3%,-13.6%,-0.2%,23.1µM*
CC(C)CCNC(=O)C1CCC(CNc2c(N3CCCC3)c(=O)c2=O)CC1 (stereo not given),8.2,-8.7%,2.7%,?,19.3%,-17.2%
CC(C)(C)OC(=O)N1CCC(c2c(C(=O)O)cnn2-c2ccccc2Cl)CC1,17.3,-10.0%,-3.7%,12.2%,1.5%,-11.0%
COc1ccc(N2C(=O)C(CC(=O)Nc3ccccc3)N(CCc3ccc(OC)c(OC)c3)C2=O)cc1 (stereo not given),22.3,-14.8%,-28.1%,-0.5%,8.3%,-24.4%
c1ccc(Cn2c[n+](Cc3ccccc3)cn2)cc1,-7.8,-0.3%,0.0%,2.5%,-0.7%,-8.7%

# Screening results deposited in PubChem BioAssay by National Center for Advancing Translational Sciences (NCATS).
